# The full list was thinned out, with hits kept by preference.
# PD-1 reverse act: activators reversing PD-1 mediated T-cell inhibition; primary human CD4 T cells, PD-L1 beads, CellTiter-Glo 96 h; activation, % (no concentration beside the values); 29,000 tested, under 10 active; call rule not given here;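 further: 0% = median vehicle wells and 100% = positive control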
# NOMO-1 viab: STK33 inhibitor candidate reducing NOMO-1 cell viability | AID 2330 | inhibition, % (no concentration beside the values) | 37,000 tested, 7.5% active | NOMO-1 AML viability, CellTiter-Glo luminescence, 72 h; in the data active means inhibition above about 80%; inconclusive means no clear call, values can overlap the other calls
# STK33 inh: blocks human STK33 kinase activity; inhibition, % at 12.5 µM; Q9BYT3; AID 2322; ADP-Glo luminescence, MBP substrate; 27,000 tested, 0.44% active; in the data active means inhibition above about 20%; inconclusive means no clear call, values can overlap the other calls
# Target sequence (Q9BYT3 whole entry, looked up): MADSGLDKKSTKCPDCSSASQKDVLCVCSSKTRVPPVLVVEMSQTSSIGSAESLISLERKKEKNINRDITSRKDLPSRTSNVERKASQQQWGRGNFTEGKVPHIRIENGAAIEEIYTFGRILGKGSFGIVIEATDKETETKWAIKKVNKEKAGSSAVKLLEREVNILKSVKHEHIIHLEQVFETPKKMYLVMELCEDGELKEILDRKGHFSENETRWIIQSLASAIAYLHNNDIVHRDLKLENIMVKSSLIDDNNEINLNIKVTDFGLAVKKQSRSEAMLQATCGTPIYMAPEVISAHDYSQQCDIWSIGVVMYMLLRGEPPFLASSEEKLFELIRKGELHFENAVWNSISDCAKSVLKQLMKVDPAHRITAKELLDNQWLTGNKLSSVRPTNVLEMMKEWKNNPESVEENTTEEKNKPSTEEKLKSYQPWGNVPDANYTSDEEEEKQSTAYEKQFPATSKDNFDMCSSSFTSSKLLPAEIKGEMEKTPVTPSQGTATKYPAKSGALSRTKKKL
# * = called active by the depositor; ? = inconclusive; . = no result shown.
SMILES,PD-1 reverse act,NOMO-1 viab,STK33 inh
O=C(Cn1c(=O)oc2ccccc21)Nc1cccc([N+](=O)[O-])c1,2,28,2
O=C(COc1ccc(I)cc1)Nc1ccc(O)cc1C(=O)O,.,-16,10
COc1ccc(C(=O)NCc2ccc(C#N)cc2)cc1OC,1,51,.
COc1ccc(NC(=O)Nc2ccc3c(c2)C(=O)N([C@@H](C)CO)C[C@H](C)[C@H](CN(C)Cc2ccc(C(=O)Nc4ccccc4N)cc2)O3)cc1,1,50,.
C[C@@H]1CN([C@@H](C)CO)C(=O)c2cccc(NC(=O)NC3CCCCC3)c2O[C@H]1CN(C)Cc1ccc(C(F)(F)F)cc1,-7,93*,.
COc1cccc2sc(=NC(=O)CC34CC5CC(CC(C5)C3)C4)n(C)c12,2,-2,.
C[C@H](CO)N1C[C@H](C)[C@H](CN(C)Cc2ccc(Cl)c(Cl)c2)Oc2c(NC(=O)Nc3ccc(F)cc3)cccc2C1=O,-3,99*,.
CCN(CC(=O)Nc1ccc(Br)cc1F)S(=O)(=O)c1ccc(Cl)cc1,3,-19,-1
C[C@@H]1CN([C@H](C)CO)C(=O)Cc2cc(NC(=O)Nc3ccc(C(F)(F)F)cc3)ccc2O[C@H]1CN(C)S(=O)(=O)c1ccc(Cl)cc1,-5,117*,3
CS(=O)(=O)N(CC(=O)Nc1ccc(C(F)(F)F)cc1)c1cccc([N+](=O)[O-])c1,-2,121*,-10
C[C@@H]1CN([C@@H](C)CO)C(=O)c2cc(NS(=O)(=O)c3ccccc3)ccc2O[C@H]1CN(C)Cc1ccc(C(=O)Nc2ccccc2N)cc1,-2,38,.
C=CC(C)(C)[C@@]12CC(=O)C(=O)N3/C(=C/c4cnc[nH]4)C(=O)N[C@]31N(OC)c1ccccc12,0,118*,-2
Cc1cc(NC(=O)CSc2nnc(-c3ccccc3Cl)n2C)ccc1Br,0,32,-3
CC(C)c1nc(/N=C/N(C)C)nc(=O)n1C,1,12,.
Cc1ccccc1NC(=O)CSc1nc(-c2ccc(Cl)cc2)cc(C(F)(F)F)n1,.,95*,-1
O=C(COc1ccc(Cl)cc1Cl)Nc1cc(C(=O)O)cc(C(=O)O)c1,1,15,-8
C[C@@H]1CN([C@H](C)CO)C(=O)Cc2cc(NC(=O)Nc3cccc4ccccc34)ccc2O[C@H]1CN(C)Cc1ccc(C(=O)O)cc1,2,1,-7
Cc1ccc(S(=O)(=O)N(C)C[C@H]2Oc3c(NC(=O)CCCCCC(=O)Nc4ccccc4N)cccc3C(=O)N([C@H](C)CO)C[C@H]2C)cc1,-2,57,.
CC(C(=O)Oc1cccc2cccnc12)N1C(=O)c2ccccc2C1=O (stereo not given),-16,127*,-2
C[C@H]1CN([C@@H](C)CO)C(=O)Cc2cc(NC(=O)Nc3ccccc3)ccc2O[C@H]1CN(C)Cc1ccc(C(F)(F)F)cc1,.,127*,.
Cc1noc(C)c1S(=O)(=O)Nc1cccc2c1O[C@@H](CN(C)Cc1ccc(C(=O)O)cc1)[C@@H](C)CN([C@@H](C)CO)C2=O,0,25,.
C[C@@H]1CN([C@H](C)CO)C(=O)Cc2cc(NS(=O)(=O)c3ccc(Cl)cc3)ccc2O[C@H]1CN(C)CC1CC1,1,-13,-1
C[C@H](CO)N1C[C@H](C)[C@H](CN(C)S(=O)(=O)c2cccs2)Oc2ccc(NC(=O)Nc3ccc(F)cc3)cc2C1=O,-1,21,.
CN1CCN(CCCN2C(=O)CSC2c2ccc(F)cc2)CC1 (stereo not given),1,4,.
COc1cc(C(=O)Nc2ccc(S(=O)(=O)Nc3ccccn3)cc2)cc(OC)c1OC,1,-13,2
SMILES,PD-1 reverse act,NOMO-1 viab,STK33 inh
C[C@@H]1CN([C@H](C)CO)C(=O)c2cc(NC(=O)NC3CCCCC3)ccc2O[C@H]1CN(C)Cc1ccncc1,0,8,1
O=S(CCSc1nc2ccccc2s1)Cc1ccc(Cl)cc1 (stereo not given),-1,11,2
CC(NC(=O)c1ccc(C(C)(C)C)cc1)c1ccccc1 (stereo not given),0,25,.
O=S(=O)(NCCC12CC3CC(CC(C3)C1)C2)c1cccc2nsnc12,-1,?,.
CCN(CC)C(=S)SSC(=S)N(CC)CC,-52,141*,-4
C[C@H](CO)N1C[C@H](C)[C@H](CN(C)CC2CC2)Oc2ccc(NC(=O)Nc3ccc(F)cc3)cc2CC1=O,.,-8,-2
COc1cc(OC)cc(C(C)(C)OC(=O)NN)c1,0,0,3
CC1OC(OCC2OC(O[C@H]3CC[C@@]4(C)C(CC[C@@]5(C)C6=C(CCC45)C4CC(C)(C)CC[C@]4(C(=O)OC4OC(CO)C(O)C(O)C4O)CC6)C3(C)C)C(O)C(O)C2O)C(O)C(O)C1O (stereo not given in full),.,.,-6
CC1OC(OC2CCC3(C)C(CCC4(C)C3CC=C3C5CC(C)(C)CCC5(C(=O)OC5OC(CO)C(OC6OCC(OC7OC(CO)C(O)C(O)C7O)C(OC7OCC(O)C(O)C7O)C6O)C(O)C5O)CCC34C)C2(C)C)C(O)C(O)C1OC1OCC(O)C(O)C1O (stereo not given),-1,0,-2
C[C@H]1CN([C@@H](C)CO)C(=O)c2cc(NC(=O)Nc3ccccc3)ccc2O[C@H]1CN(C)Cc1ccc(Cl)c(Cl)c1,-2,100*,1
C[C@@H]1CN([C@@H](C)CO)C(=O)c2cccc(NS(=O)(=O)c3ccc(Cl)cc3)c2O[C@@H]1CN(C)Cc1ccc(C(=O)O)cc1,1,-3,.
NC(=O)CSc1oc(-c2ccc(F)cc2)nc1S(=O)(=O)c1ccc(Cl)cc1,3,23,3
CCn1c(=NC(=O)c2ccc(S(=O)(=O)N(C)C)cc2)sc2ccccc21,0,87*,.
Nc1nnc(SCC(=O)Nc2ccccc2Br)s1,.,-14,-1
CN1C(=O)c2ccccc2NC(=O)[C@]12O[C@@H]2c1cccc(O)c1,2,24,-6
CSc1ccccc1NC(=O)c1cc2n(n1)C(C(F)(F)F)C1CCc3ccccc3C1N2 (stereo not given),3,72,.
Cc1ccc2c(c1)C(=O)C1(O)CCN(c3ccccc3)C1=N2 (stereo not given),3,109*,1
COc1ccc(S(=O)(=O)Nc2cccc3c2O[C@@H](CN(C)Cc2ccc(C(=O)Nc4ccccc4N)cc2)[C@@H](C)CN([C@H](C)CO)C3=O)cc1,2,110*,.
CCn1c(SCC(=O)Nc2cc(Cl)ccc2Cl)nnc1-c1ccc(Cl)cc1,-1,-29,-17
COc1ccc(C2=NN(S(C)(=O)=O)C(c3ccccc3OC)C2)cc1 (stereo not given),1,65,.
C[C@@H]1CN([C@H](C)CO)C(=O)Cc2cc(NC(=O)Nc3ccc(C(F)(F)F)cc3)ccc2O[C@H]1CN(C)S(=O)(=O)c1ccccc1,2,17,8
CC(C)NC(=O)Nc1ccc2c(c1)C(=O)N([C@@H](C)CO)C[C@H](C)[C@H](CN(C)Cc1ccc(-c3ccccc3)cc1)O2,1,9,-2
C[C@H](CO)N1C[C@H](C)[C@@H](CN(C)S(=O)(=O)c2ccccc2)Oc2c(NC(=O)CCCCCC(=O)Nc3ccccc3N)cccc2C1=O,0,43,.
C[C@@H]1CN([C@H](C)CO)C(=O)c2cc(NS(=O)(=O)c3ccc(Cl)cc3)ccc2O[C@H]1CN(C)Cc1ccc(C(F)(F)F)cc1,-1,123*,.
